Sampled rows, rich in hits. Any-hit rate of the full collection: about 10%.
HPGD inh – qHTS Assay for Inhibitors of HPGD (15-Hydroxyprostaglandin Dehydrogenase) | 15-hydroxyprostaglandin dehydrogenase [NAD(+)] (Homo sapiens), P15428 | purified HPGD, NADH fluorescence kinetic, PGE2 substrate | Potency, µM, inactives show at the top dose activity change, negative = inhibition, most hits filed as inhibitors | 150,000 tested, 4.3% active | AID 894, 2007; note: potency is the fitted concentration of half-maximal effect
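20 nM HPGD preincubated 15 min at room temperature with compound in 50 mM Tris-HCl pH 8, 0.01% Tween 20. Started with 1 mM NAD+ and 30 uM prostaglandin E2; NADH fluorescence (360/450 nm) read 5 times over 30-s intervals, last minus first.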
LMNA splice mod – qHTS Assay for Modulators of Lamin A Splicing; HeLa LMNA splicing GFP/RFP minigene ratio, 48 h; Potency, µM (top dose mostly 46.1 µM), for inactives: at the top dose ratio change, negative = inhibition, most hits filed as inhibitors; AID 1487, 2009; 200,000 tested, 0.01% active; active = well fitted inhibition curve with a large enough effect in the signal ratio, with a control signal flat, not every such curve was filed as active; inconclusive = small, poorly fitted or top-dose-only effect, or effect the other way, or a change in a side signal; the % refers to the signal ratio; note: potency is the fitted concentration of half-maximal effect
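Read-out is the ratio of GFP to DsRed2 object intensity, acquired by 488 nm laser-scanning cytometry on HeLa lamin A-EGFP minigene reporter cells. Compound incubation 48 hrs at 37 °C in Opti-MEM with 2% FBS; DMSO 0.5% final.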
12-hLO inh – qHTS Assay for Inhibitors of 12-hLO (12-human lipoxygenase); Polyunsaturated fatty acid lipoxygenase ALOX12 (Homo sapiens), P18054; AID 1452, 2008; Potency, µM (doses to about 57.1 µM), without a hit: at the top dose activity change, negative = inhibition, actives largely listed as inhibitors; 150,000 tested, 0.12% active; purified 12-hLO, xylenol orange hydroperoxide absorbance; active = well fitted inhibition curve with a large enough effect; inconclusive = small, poorly fitted or top-dose-only effect; note: potency is the fitted concentration of half-maximal effect; nearly all actives have a fitted effect of over 55% in size
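Purified human 12hLO (150 nM final) was preincubated with compounds for 15 min at room temperature in 25 mM Hepes pH 7.0, 0.01% Triton X-100, then reacted with 40 uM arachidonic acid for 30 min. Hydroperoxide was detected with ferrous iron/xylenol orange.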
PNC inhibitor – High Content Assay for Compounds that inhibit the Assembly of the Perinucleolar Compartment; PC3M PTB-GFP, PNC prevalence imaging, 16 h; hits give low values; activity change (PNC), negative = inhibition, % at 10 µM; 140,000 tested, 3.1% active;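 active = readout at or below -70, meaning at least 70% loss of cells showing the perinucleolar compartment, a nuclear body marking cancer cells; inconclusive = readout between -30 and a set limit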;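 note: plate controls were DMSO wells for no effect and camptothecin positive control wells for full effect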
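PC3M cells stably expressing PTB-GFP, 750–1000 cells/well, treated 16 h at 37 °C with compound (23 nl of library stock), in duplicate. After paraformaldehyde fixation and Hoechst stain, imaged at 20x; PNC prevalence scored by image analysis.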
ALDH1A1 inh – qHTS Assay for Inhibitors of Aldehyde Dehydrogenase 1 (ALDH1A1). Aldehyde dehydrogenase 1A1 (Homo sapiens), P00352. Purified ALDH1A1, NADH fluorescence, propionaldehyde substrate. Potency, µM (titrated, usually from 75.3 µM), inactives show at the highest dose activity, negative = inhibition, actives largely listed as inhibitors. 220,000 tested, 7.3% active;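 note: potency is the fitted concentration of half-maximal effect; plate controls were no enzyme wells and a reference inhibitor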
Target sequence (P00352 whole entry, looked up): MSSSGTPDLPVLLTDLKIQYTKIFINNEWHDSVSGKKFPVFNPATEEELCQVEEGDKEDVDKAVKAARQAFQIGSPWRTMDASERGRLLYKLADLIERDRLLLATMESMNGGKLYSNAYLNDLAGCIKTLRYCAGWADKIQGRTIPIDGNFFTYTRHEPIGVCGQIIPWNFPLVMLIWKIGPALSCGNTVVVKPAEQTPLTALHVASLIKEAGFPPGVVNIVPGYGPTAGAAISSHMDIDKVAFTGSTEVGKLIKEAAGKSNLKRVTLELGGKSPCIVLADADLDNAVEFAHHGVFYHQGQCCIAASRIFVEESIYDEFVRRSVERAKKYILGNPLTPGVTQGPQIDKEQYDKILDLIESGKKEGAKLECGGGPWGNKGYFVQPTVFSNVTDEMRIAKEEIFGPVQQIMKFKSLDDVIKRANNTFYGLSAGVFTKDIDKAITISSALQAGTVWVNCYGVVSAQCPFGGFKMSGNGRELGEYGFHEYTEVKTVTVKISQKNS
Active calls of the source: *; ? = inconclusive; . = not tested or not shown; [ ] = remark or other dose. Unless noted, calls come from the whole dose curve; as a rule, active = well fitted inhibition curve with a large enough effect (not every such curve was filed as active); inconclusive = small, poorly fitted or top-dose-only effect, or another doubt; inactive = no such curve, though single readings can be large or run the other way. Unless noted, % is set by controls: 0 for no effect and ±100 for the full control effect.

SMILES	HPGD inh	LMNA splice mod	12-hLO inh	PNC inhibitor	ALDH1A1 inh
O=[N+]([O-])c1cc(-c2nnc(Nc3ccccc3)c3ccccc23)ccc1N1CCOCC1	14µM*	?	0%	-28	?
COc1ccc(CC(=O)Nc2ccc(C(=O)Nc3ccccc3C(=O)O)cc2)cc1OC	-16%	-11%	-2%	?	28µM*
CCc1nnc(NS(=O)(=O)c2ccc(N/C=C/C(=O)c3ccc(C)cc3)cc2)s1	18µM*	14%	-1%	-9	?
C[C@]12CCC3c4ccc(O)cc4CCC3[C@@H]1CCC2=O (stereo partly specified)	-2%	17%	-3%[25.6 µM]	.	2%[20.9 µM]
COc1cccc(CNC(=O)c2cnc3c(-c4ccc(F)cc4)c(C)nn3c2C)c1	.	11%[46 µM]	.	.	.
Oc1cccc(C(O)CNCc2ccc(OCc3ccc(Cl)cc3Cl)cc2)c1 (stereo unspecified)	.	?	.	.	5%
CC1=NN(c2ccc(C(F)(F)F)cn2)C(=O)C1	-9%	-7%	2%	13	22µM*
CCN(CC)c1ccc(C=C2C(=O)OC(C)(C(C)(C)C)OC2=O)cc1 (stereo unspecified)	-12%	8%[0.0737 µM]	3%	96	1%
CCN(CC)c1ccc2cc(-c3nnc(-c4ccncc4)o3)c(=O)oc2c1	?	?	5%	-119*	?
COc1ccc(C(=O)NCc2ccc3c(c2)CCN3C(=O)c2ccc(Cl)cc2)c(OC)c1	.	-8%[46 µM]	.	.	.
CCc1nnc(NS(=O)(=O)c2ccc(N/C=C\C(=O)c3cccc(OC)c3)cc2)s1	.	?	.	.	-9%
COc1cccc(CC(=O)Nc2nc3c(s2)C(=O)CC(C)(C)C3)c1	.	.	.	.	1.3µM*
COCCn1c(=O)cnc2cnc(N(C)C)nc21	.	-2%	.	.	-2%
N#C/C(=C/c1ccc([N+](=O)[O-])cc1)C(=O)Nc1ccccc1O	-3%	?	-20%	-10	7.9µM*
CCN(CC)S(=O)(=O)c1ccc(N2CCOCC2)c(NC(=O)c2cccc3ccccc23)c1	-18%	2%	-4%	?	13µM*
CCN1C(=O)CSc2ccc(C(=O)NCc3ccccc3OC)cc21	-15%	6%	-2%	0	10µM*
Cc1nn(-c2ccccc2)c2c1N(CC(=O)N1CCN(c3ccc(Cl)cc3)CC1)C(=O)CS2	.	21%[46 µM]	.	.	.
CC(C)CSc1n[nH]c(=S)s1	.	.	.	.	0.63µM*
COc1ccc(CCNC(=O)COc2ccc(S(=O)(=O)N3CCCC3)cc2)cc1	.	?	.	.	10µM*
O=C(N/N=C/c1cccs1)c1cc(-c2ccncc2)nc2ccccc12	-15%	?	0%	-109*	?
CCOC(=O)C(C)(C)N(Cc1cccc(C)c1)S(=O)(=O)c1ccc(Cl)c([N+](=O)[O-])c1	-10%	?	-7%	-22	2%
CCO/C(C)=N/n1c2nc3ccccc3nc2c2c(=O)n(CC(C)C)c(C)nc21	-15%	9%[0.0737 µM]	8%	133	25µM*
Cc1ccc(NC(=S)NCC2CCN(C(C)c3ccccc3)C2)cc1C (stereo unspecified)	.	.	.	.	4%
COc1cc(Cl)c(C)cc1NC(=O)c1cc(CN2CCOCC2)on1	.	-5%[46 µM]	.	.	.
CC(C)(C)c1ccc(-c2noc(CCC(=O)NCC3CCCO3)n2)cc1 (stereo unspecified)	13µM*	?	2%	9	-7%
SMILES	HPGD inh	LMNA splice mod	12-hLO inh	PNC inhibitor	ALDH1A1 inh
S=c1[nH]nc(C2CCCCC2)n1/N=C/c1ccncc1	.	.	.	.	-8%
CCCCCn1c(SCC#N)nc2cc(C(=O)NCC3CCCO3)ccc2c1=O (stereo unspecified)	2.5µM*	3%	-3%	?	2%
Cc1ccc(S(=O)(=O)N2CCCC(C(=O)NC3=NCCS3)C2)cc1 (stereo unspecified)	2%	-14%	-4%	-103*	16%
Cc1ccc(-n2c(SCC(=O)OC(C)C)nnc2-c2ccncc2)cc1	-21%	-2%	1%	-100*	1%
Cc1ccc(OCC(=O)Nc2ccc(F)cc2)cc1C	?	-11%	1%	-100*	10%
COC(=O)c1c(-c2ccc(C(C)(C)C)cc2)csc1NC(=O)C1C2CCC(O2)C1C(=O)O (stereo unspecified)	3.2µM*	-1%	-4%	-98*	5µM*
CCOC(=O)c1nn(-c2ccccc2)c2nnc(Cc3ccc(Cl)cc3)c(=O)n12	-7%	3%	1%	-6	-2%
O=C(O)CCc1cc(I)c(O)c(I)c1	.	.	.	.	4%
Cc1ccccc1NC(=O)c1c(C)nc(SCC(=O)OCc2ccccc2)c(C#N)c1-c1ccc(F)cc1	-24%	-7%	1%	-6	?
O=C(NC(=S)Nc1ccc(N2CCOCC2)c(Cl)c1)c1cccs1	.	8%[46 µM]	.	.	-88%
Cc1ccc2oc(C(=O)NCC(c3ccc(Cl)cc3)N3CCOCC3)c(C)c2c1 (stereo unspecified)	.	-10%[46 µM]	.	.	.
COc1ccc(CN(C)CC(=O)Nc2sc3c(c2C#N)CCC3)cc1OC	.	?	.	.	14µM*
O=C(NCCO)c1ccc2[nH]c3c(c2c1)CCCC3	-11%	-3%	-6%	-18	4%
CC1Cc2ccccc2N1C(=O)c1ccc(N2CCCC2)c([N+](=O)[O-])c1 (stereo unspecified)	-20%	?	0%	-6	13µM*
CC(=O)Nc1ccc(C(=O)Nc2nc(-c3cccnc3)cs2)cc1	.	.	.	.	10µM*
COc1cccc(CNC(=O)CCC2CCCN(C(=O)c3ccc(C)nc3)C2)c1 (stereo unspecified)	.	?	.	.	2%
COc1cc(NC(=S)Nc2ncccc2C)cc(OC)c1OC	.	4%[46 µM]	.	.	18µM*
CC(C)NC(=S)N1CCN(Cc2ccc3c(c2)OCO3)CC1	.	10%[46 µM]	.	.	22µM*
O=[N+]([O-])c1ccc(Cl)c2cccnc12	.	.	.	.	18µM*
O=C(NCC1CCCO1)C1CCN(S(=O)(=O)c2ccccc2)CC1 (stereo unspecified)	.	.	.	.	2%
CCCn1c(=O)c2[nH]c(-c3ccccc3)nc2n(CCC)c1=O	-20%	.	-1%	.	-10%
CCOc1ccc(C(=O)Nc2ccc(NC(=O)c3ccco3)c(Cl)c2)cc1Cl	?	14%	-1%	28	?
CCCC(=O)N1CCN(c2ccc(NC(=O)c3ccc([N+](=O)[O-])o3)cc2Cl)CC1	.	.	.	.	18µM*
CCO[C@@H]1OC(C(=O)NCc2ccccc2)=C[C@H](c2coc3ccccc3c2=O)[C@H]1CCCO	.	.	.	.	-3%

Bioassay records (PubChem)
